# In all, about 16,000 sequences were measured (“rpm ratio (pull-down/input)”: median about 0.5, highest 2% from about 5.5 on). This is one part of a sample in which the highest values are shown more often than they occur.
# Target: T1, MBP-FoxP3dN (Mus musculus, UniProt Q99JB6 188-423)
# T1 sequence: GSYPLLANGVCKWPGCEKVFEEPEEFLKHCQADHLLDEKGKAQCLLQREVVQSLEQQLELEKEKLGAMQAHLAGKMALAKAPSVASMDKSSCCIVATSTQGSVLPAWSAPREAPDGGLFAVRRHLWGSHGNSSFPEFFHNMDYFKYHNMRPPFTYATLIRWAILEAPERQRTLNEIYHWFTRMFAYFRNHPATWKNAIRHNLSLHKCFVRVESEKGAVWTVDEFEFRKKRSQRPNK
# Test: PD-seq (MBP pull-down with sequencing); 20 mM Tris-HCl pH 7.5, 100 mM NaCl, 1.5 mM MgCl2, 0.4 uM protein, 0.1 uM dsDNA library, 30 min, room temperature, amylose pull-down; high values mean tight binding
# Settings: protein: recombinant; tags: His6-MBP; chain copies: 2; dsDNA, one strand shown
# Summary of the method: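 A fragment of mouse FoxP3 or FoxP1 without its N-terminus, carrying a His6-MBP tag and produced in E. coli, was combined at 0.4 µM with a 0.1 µM degenerate double-stranded DNA library filled in with Klenow. The mixture sat for 30 min at room temperature in Tris pH 7.5 buffer containing NaCl and MgCl2. Protein–DNA complexes were captured on amylose resin, washed three times, and the DNA was freed with proteinase K, barcoded by PCR and sequenced on Illumina. Binding is expressed as reads-per-million enrichment of pull-down over input, with replicates pooled.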
row,Sequence,binding signal
1,GATGATTGTTCTCCCAGCTGATGAATTCGTTTTTTCGAGTAAACAAATTTTCCTAATCTTTCTGTTCAAGCGCCATCTAC,2.58 RPM ratio (pull-down/input)
2,GATGATTGTTCTCCCAGCTGATGAATTGTTTGTATCGAGTAAACAAATTTTCCTAATCTTTCTGTTCAAGCGCCATCTAC,7.73 RPM ratio (pull-down/input)
3,GATGATTGTTCTCCCAGCTGATGAATTTTATTTTTCGAGTAAACAAATTTTCCTAATCTTTCTGTTCAAGCGCCATCTAC,4.17 RPM ratio (pull-down/input)
4,GATGATTGTTCTCCCAGCTGATGAATTGACACATTCGAGTAAACAAATTTTCCTAATCTTTCTGTTCAAGCGCCATCTAC,0.772 RPM ratio (pull-down/input)
5,GATGATTGTTCTCCCAGCTGATGAATTGCCCAACTCGAGTAAACAAATTTTCCTAATCTTTCTGTTCAAGCGCCATCTAC,0.42 RPM ratio (pull-down/input)
6,GATGATTGTTCTCCCAGCTGATGAATTTCATAGTTCGAGTAAACAAATTTTCCTAATCTTTCTGTTCAAGCGCCATCTAC,0.583 RPM ratio (pull-down/input)
7,GATGATTGTTCTCCCAGCTGATGAATTTTGTTACTCGAGTAAACAAATTTTCCTAATCTTTCTGTTCAAGCGCCATCTAC,3.84 RPM ratio (pull-down/input)
8,GATGATTGTTCTCCCAGCTGATGAATTACCAGGGTCGAGTAAACAAATTTTCCTAATCTTTCTGTTCAAGCGCCATCTAC,0.252 RPM ratio (pull-down/input)
9,GATGATTGTTCTCCCAGCTGATGAATTCCTAACTTCGAGTAAACAAATTTTCCTAATCTTTCTGTTCAAGCGCCATCTAC,0.231 RPM ratio (pull-down/input)
10,GATGATTGTTCTCCCAGCTGATGAATTACTTAACTCGAGTAAACAAATTTTCCTAATCTTTCTGTTCAAGCGCCATCTAC,0.277 RPM ratio (pull-down/input)
11,GATGATTGTTCTCCCAGCTGATGAATTCTTTGTCTCGAGTAAACAAATTTTCCTAATCTTTCTGTTCAAGCGCCATCTAC,0.413 RPM ratio (pull-down/input)
12,GATGATTGTTCTCCCAGCTGATGAATTTCGTGAATCGAGTAAACAAATTTTCCTAATCTTTCTGTTCAAGCGCCATCTAC,0.281 RPM ratio (pull-down/input)
13,GATGATTGTTCTCCCAGCTGATGAATTTGCATATTCGAGTAAACAAATTTTCCTAATCTTTCTGTTCAAGCGCCATCTAC,2.72 RPM ratio (pull-down/input)
14,GATGATTGTTCTCCCAGCTGATGAATTTGTTTGATCGAGTAAACAAATTTTCCTAATCTTTCTGTTCAAGCGCCATCTAC,5.99 RPM ratio (pull-down/input)
15,GATGATTGTTCTCCCAGCTGATGAATTAATGCATTCGAGTAAACAAATTTTCCTAATCTTTCTGTTCAAGCGCCATCTAC,6.89 RPM ratio (pull-down/input)
16,GATGATTGTTCTCCCAGCTGATGAATTAGGTTGGTCGAGTAAACAAATTTTCCTAATCTTTCTGTTCAAGCGCCATCTAC,1.62 RPM ratio (pull-down/input)
17,GATGATTGTTCTCCCAGCTGATGAATTAGGCCTCTCGAGTAAACAAATTTTCCTAATCTTTCTGTTCAAGCGCCATCTAC,5.5 RPM ratio (pull-down/input)
18,GATGATTGTTCTCCCAGCTGATGAATTAGTTTTTTCGAGTAAACAAATTTTCCTAATCTTTCTGTTCAAGCGCCATCTAC,3.9 RPM ratio (pull-down/input)

row,Sequence,binding signal
1,GATGATTGTTCTCCCAGCTGATGAATTACGAAAGTCGAGTAAACAAATTTTCCTAATCTTTCTGTTCAAGCGCCATCTAC,0.214 RPM ratio (pull-down/input)
2,GATGATTGTTCTCCCAGCTGATGAATTGCGCCTGTCGAGTAAACAAATTTTCCTAATCTTTCTGTTCAAGCGCCATCTAC,6.14 RPM ratio (pull-down/input)
3,GATGATTGTTCTCCCAGCTGATGAATTGCGCATTTCGAGTAAACAAATTTTCCTAATCTTTCTGTTCAAGCGCCATCTAC,8.05 RPM ratio (pull-down/input)
4,GATGATTGTTCTCCCAGCTGATGAATTGAGACTTTCGAGTAAACAAATTTTCCTAATCTTTCTGTTCAAGCGCCATCTAC,1.22 RPM ratio (pull-down/input)
5,GATGATTGTTCTCCCAGCTGATGAATTATGCGCCTCGAGTAAACAAATTTTCCTAATCTTTCTGTTCAAGCGCCATCTAC,2.82 RPM ratio (pull-down/input)
6,GATGATTGTTCTCCCAGCTGATGAATTCCCACGTTCGAGTAAACAAATTTTCCTAATCTTTCTGTTCAAGCGCCATCTAC,0.282 RPM ratio (pull-down/input)
7,GATGATTGTTCTCCCAGCTGATGAATTCAGACATTCGAGTAAACAAATTTTCCTAATCTTTCTGTTCAAGCGCCATCTAC,0.869 RPM ratio (pull-down/input)
8,GATGATTGTTCTCCCAGCTGATGAATTCAATTCGTCGAGTAAACAAATTTTCCTAATCTTTCTGTTCAAGCGCCATCTAC,0.665 RPM ratio (pull-down/input)
9,GATGATTGTTCTCCCAGCTGATGAATTGTGGAAGTCGAGTAAACAAATTTTCCTAATCTTTCTGTTCAAGCGCCATCTAC,0.274 RPM ratio (pull-down/input)
10,GATGATTGTTCTCCCAGCTGATGAATTGTATTCCTCGAGTAAACAAATTTTCCTAATCTTTCTGTTCAAGCGCCATCTAC,1.97 RPM ratio (pull-down/input)
11,GATGATTGTTCTCCCAGCTGATGAATTTCTGGTGTCGAGTAAACAAATTTTCCTAATCTTTCTGTTCAAGCGCCATCTAC,0.353 RPM ratio (pull-down/input)
12,GATGATTGTTCTCCCAGCTGATGAATTGTTTTCCTCGAGTAAACAAATTTTCCTAATCTTTCTGTTCAAGCGCCATCTAC,4.78 RPM ratio (pull-down/input)
13,GATGATTGTTCTCCCAGCTGATGAATTGCCTCGGTCGAGTAAACAAATTTTCCTAATCTTTCTGTTCAAGCGCCATCTAC,0.565 RPM ratio (pull-down/input)
14,GATGATTGTTCTCCCAGCTGATGAATTTGGCCATTCGAGTAAACAAATTTTCCTAATCTTTCTGTTCAAGCGCCATCTAC,4.06 RPM ratio (pull-down/input)
15,GATGATTGTTCTCCCAGCTGATGAATTTGTTTTCTCGAGTAAACAAATTTTCCTAATCTTTCTGTTCAAGCGCCATCTAC,7.21 RPM ratio (pull-down/input)
16,GATGATTGTTCTCCCAGCTGATGAATTTCTGTCTTCGAGTAAACAAATTTTCCTAATCTTTCTGTTCAAGCGCCATCTAC,0.368 RPM ratio (pull-down/input)
17,GATGATTGTTCTCCCAGCTGATGAATTGTGTGCGTCGAGTAAACAAATTTTCCTAATCTTTCTGTTCAAGCGCCATCTAC,2.16 RPM ratio (pull-down/input)
18,GATGATTGTTCTCCCAGCTGATGAATTTGTATGGTCGAGTAAACAAATTTTCCTAATCTTTCTGTTCAAGCGCCATCTAC,6.04 RPM ratio (pull-down/input)

# Source: publication PMC12820563, “FoxP3 forms a head-to-head dimer in vivo and stabilizes its multimerization on adjacent microsatellites”
